Laboratory results published in PubChem BioAssay AID1159580 (chemical genetic matrix, 2015).
Values joined by “and” are separate entries in the source; they are usually repeats but may differ in a detail not shown here. Identical values can stand only once. The whole screen tested about 5,500 compounds, of which about 2,000 (36%) were called active. About 18% were inconclusive and are not listed. Rule as the data show it: active = normalized growth mostly below about 0.91 (no sharp cut-off); inconclusive = no clear call, values can overlap the other calls; inactive = mostly above about 0.92. This is one part of the list.

Assay: chemical genetic growth profiling, strain panel (AID 1159580);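 also: tested at 20 µM; growth read once vehicle control cultures reached saturation at 30 °C; 1 = growth at the plate median or of vehicle wells; lower values mean less growth of the strain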
Settings: S. cerevisiae deletion strains, growth OD
[1] = locus YJR075W, strain HOC1, active compounds read low
[2] = locus YMR307W, strain GAS1, active compounds read low
[3] = locus YNL322C, strain KRE1, active compounds read low
[4] = locus YPL241C, strain CIN2, active compounds read low

Measured: normalized growth

CC(=O)OCC[N+](C)(C)C
inactive: locus YAL013W, strain DEP1, active compounds read low 1.01 | locus YAL021C, strain ccr4, active compounds read low 1.03 | locus YAL030W, strain snc1, active compounds read low 1.02 | locus YBL061C, strain skt5, active compounds read low 1.03 | locus YBR009C, strain hhf1, active compounds read low 1.08 | locus YBR021W, strain FUR4, active compounds read low 1.06 | locus YBR023C, strain chs3, active compounds read low 1.05 | locus YBR171W, strain sec66, active compounds read low 0.999 | locus YBR229C, strain ROT2, active compounds read low 1.01 | locus YBR231C, strain swc5, active compounds read low 1.03 | locus YBR279W, strain paf1, active compounds read low 1.04 | locus YCL011C, strain gbp2, active compounds read low 1.07 | locus YCL016C, strain dcc1, active compounds read low 1.05 | locus YCL029C, strain bik1, active compounds read low 1.04 | locus YCL069W, strain vba3, active compounds read low 1.03 | locus YCR088W, strain abp1, active compounds read low 1.02 | locus YDL005C, strain med2, active compounds read low 1 | locus YDL035C, strain GPR1, active compounds read low 0.961 | locus YDL040C, strain nat1, active compounds read low 1.02 | locus YDL074C, strain BRE1, active compounds read low 0.965 | locus YDL101C, strain DUN1, active compounds read low 0.985 | locus YDL134C, strain PPH21, active compounds read low 0.986 | locus YDL185W, strain tfp1, active compounds read low 0.969 | locus YDL192W, strain arf1, active compounds read low 1.02 | locus YDR001C, strain nth1, active compounds read low 1.01 | locus YDR069C, strain doa4, active compounds read low 1 | locus YDR101C, strain arx1, active compounds read low 1.07 | locus YDR162C, strain NBP2, active compounds read low 0.948 | locus YDR297W, strain sur2, active compounds read low 1.02 | locus YDR318W, strain mcm21, active compounds read low 1.01 | locus YDR334W, strain swr1, active compounds read low 1.03 | locus YDR335W, strain msn5, active compounds read low 1 | locus YDR388W, active compounds read low 1.02 | locus YDR392W, strain spt3, active compounds read low 1.13 | locus YDR502C, strain sam2, active compounds read low 1.01 | locus YEL003W, strain gim4, active compounds read low 1.01 | locus YEL037C, strain rad23, active compounds read low 1.03 | locus YEL061C, strain CIN8 (second series), active compounds read low 1.03 | locus YEL061C, strain CIN8, active compounds read low 0.993 | locus YER015W, strain faa2, active compounds read low 1.07 | locus YER016W, strain bim1, active compounds read low 1.02 | locus YER110C, active compounds read low 1.01 | locus YER111C, strain swi4, active compounds read low 1.02 | locus YER155C, strain BEM2 (second series), active compounds read low 1.11 | locus YER155C, strain BEM2, active compounds read low 1.02 | locus YER167W, strain BCK2, active compounds read low 1.01 | locus YFR010W, strain ubp6, active compounds read low 1.01 | locus YGL078C, strain dbp3, active compounds read low 1.03 | locus YGL086W, strain mad1, active compounds read low 1.01 | locus YGL167C, strain pmr1, active compounds read low 1.01 | locus YGL173C, strain kem1, active compounds read low 1.02 | locus YGL227W, strain vid30, active compounds read low 1.02 | locus YGL240W, strain doc1, active compounds read low 1.11 | locus YGL248W, strain PDE1, active compounds read low 0.99 | locus YGL253W, strain hxk2, active compounds read low 1.03 | locus YGR135W, strain pre9, active compounds read low 0.996 | locus YGR252W, strain gcn5, active compounds read low 0.943 | locus YHR013C, strain ard1, active compounds read low 1.11 | locus YHR027C, strain rpn1, active compounds read low 1.02 | locus YHR030C, strain SLT2, active compounds read low 1.01 and 1.08 | locus YHR079C, strain IRE1 (second series), active compounds read low 1.02 | locus YHR079C, strain IRE1, active compounds read low 1.1 | locus YHR094C, strain hxt1, active compounds read low 1.02 | locus YHR129C, strain ARP1, active compounds read low 1.01 | locus YHR142W, strain chs7, active compounds read low 1.1 | locus YHR200W, strain rpn10, active compounds read low 1.02 | locus YIL066C, strain RNR3, active compounds read low 0.988 | locus YIL073C, strain SPO22, active compounds read low 0.973 | locus YIL125W, strain kgd1, active compounds read low 1.03 | locus YIR030C, strain dcg1, active compounds read low 1.06 | locus YJL092W, strain hpr5, active compounds read low 1.02 | locus YJL095W, strain BCK1 (second series), active compounds read low 1.02 | locus YJL095W, strain BCK1, active compounds read low 0.928 and 1.07 | locus YJL115W, strain asf1, active compounds read low 1.03 | locus YJL129C, strain trk1, active compounds read low 1.09 | locus YJL134W, strain LCB3, active compounds read low 1.02 | locus YJL154C, strain vps35, active compounds read low 1.03 | locus YJL164C, strain tpk1, active compounds read low 1.05 | locus YJL166W, strain qcr8, active compounds read low 1.04 | locus YJL168C, strain set2, active compounds read low 1.03 | locus YJL187C, strain SWE1 (second series), active compounds read low 0.951 | locus YJL187C, strain SWE1, active compounds read low 1.02 | locus YJR043C, strain POL32, active compounds read low 0.994 | locus YJR066W, strain TOR1, active compounds read low 1.03 | [1] 0.978 | locus YKL009W, strain mrt4, active compounds read low 0.945 | locus YKL068W, active compounds read low 1.01 | locus YKL085W, strain MDH1 (second series), active compounds read low 1.01 | locus YKL085W, strain MDH1, active compounds read low 1.01 | locus YKL160W, strain elf1, active compounds read low 1.03 | locus YKR001C, strain vps1, active compounds read low 0.975 | locus YKR026C, strain gcn3, active compounds read low 1.03 | locus YKR091W, strain srl3, active compounds read low 1.02 | locus YLL001W, strain dnm1, active compounds read low 1.02 | locus YLL026W, active compounds read low 1.03 | locus YLL041C, strain sdh2, active compounds read low 1.02 | locus YLR027C, strain aat2, active compounds read low 1.02 | locus YLR039C, strain RIC1, active compounds read low 0.756 | locus YLR058C, strain SHM2, active compounds read low 0.972 | locus YLR102C, strain apc9, active compounds read low 1.01 | locus YLR113W, strain HOG1, active compounds read low 1.14 | locus YLR258W, strain gsy2, active compounds read low 1.04 | locus YLR262C, strain YPT6, active compounds read low 0.801 | locus YLR268W, strain sec22, active compounds read low 0.967 | locus YLR320W, strain mms22, active compounds read low 1.1 | locus YLR330W, strain CHS5, active compounds read low 0.998 | locus YLR342W, strain FKS1 (second series), active compounds read low 0.986 | locus YLR342W, strain FKS1, active compounds read low 1.01 | locus YLR357W, strain rsc2, active compounds read low 1.12 | locus YLR370C, strain arc18, active compounds read low 1.03 | locus YLR371W, strain rom2, active compounds read low 1.08 | locus YLR384C, strain iki3, active compounds read low 1.02 | locus YLR418C, strain cdc73, active compounds read low 0.99 | locus YML016C, strain PPZ1, active compounds read low 0.993 | locus YML032C, strain rad52, active compounds read low 0.918 | locus YML120C, strain ndi1, active compounds read low 1.04 | locus YML124C, strain tub3, active compounds read low 1 | locus YMR058W, strain fet3, active compounds read low 1.05 | locus YMR078C, strain ctf18, active compounds read low 1.02 | locus YMR125W, strain sto1, active compounds read low 1.05 | locus YMR129W, active compounds read low 1.02 | locus YMR205C, strain PFK2, active compounds read low 1.08 | locus YMR223W, strain ubp8, active compounds read low 0.978 | locus YMR231W, strain pep5, active compounds read low 0.993 | [2] 1.07 | locus YNL067W, strain RPL9B, active compounds read low 0.961 | locus YNL071W, strain lat1, active compounds read low 1.04 | locus YNL183C, strain NPR1, active compounds read low 1.04 | locus YNL209W, strain ssb2, active compounds read low 1.02 | locus YNL233W, strain BNI4, active compounds read low 0.973 | locus YNL250W, strain rad50, active compounds read low 1.02 | locus YNL271C, strain bni1, active compounds read low 1.01 | locus YNL298W, strain CLA4, active compounds read low 1.01 | locus YNL307C, strain MCK1, active compounds read low 1.03 | locus YNL322C, strain KRE1 (second series), active compounds read low 1.07 | [3] 1.02 | locus YNR049C, strain mso1, active compounds read low 1.01 | locus YNR052C, strain pop2, active compounds read low 1.02 | locus YOL012C, strain htz1 1.26 | locus YOL147C, strain pex11, active compounds read low 1.03 | locus YOR001W, strain rrp6, active compounds read low 0.99 | locus YOR061W, strain CKA2, active compounds read low 0.994 | locus YOR069W, strain VPS5, active compounds read low 1.01 | locus YOR070C, strain gyp1, active compounds read low 1.02 | locus YOR080W, strain dia2, active compounds read low 1.02 | locus YOR083W, strain WHI5, active compounds read low 1.05 | locus YOR106W, strain vam3, active compounds read low 1.08 | locus YOR136W, strain idh2, active compounds read low 1.02 | locus YOR184W, strain ser1, active compounds read low 0.988 | locus YOR231W, strain MKK1, active compounds read low 1.08 | locus YOR265W, strain rbl2, active compounds read low 1.02 | locus YOR290C, strain snf2, active compounds read low 1.06 | locus YOR316C, strain cot1, active compounds read low 1.01 | locus YPL051W, strain arl3, active compounds read low 1.05 | locus YPL055C, strain LGE1, active compounds read low 0.982 | locus YPL078C, strain atp4, active compounds read low 1.04 | locus YPL106C, strain sse1, active compounds read low 1.02 | locus YPL240C, strain hsp82, active compounds read low 1.01 | [4] 1 | locus YPR119W, strain clb2, active compounds read low 1.01 | locus YPR163C, strain tif3, active compounds read low 1.01 | locus YPR167C, strain met16, active compounds read low 1.03 | strain wtn01, active compounds read low 0.996
active: locus YAL026C, strain drs2, active compounds read low 1.1 [resistant] | locus YDR137W, strain rgp1, active compounds read low 1.55 [resistant] | locus YDR159W, strain sac3, active compounds read low 1.15 [resistant] | locus YDR195W, strain ref2 1.21 [resistant] | locus YLR221C, strain rsa3, active compounds read low 1.1 [resistant] | locus YLR262C, strain YPT6 (second series), active compounds read low 1.27 [resistant] | locus YNL248C, strain rpa49, active compounds read low 1.12 [resistant] | locus YOR144C, strain elg1, active compounds read low 1.09 [resistant] | locus YOR270C, strain vph1, active compounds read low 0.749 | locus YPL256C, strain CLN2, active compounds read low 1.24 [resistant] | locus YPR141C, strain kar3, active compounds read low 1.09 [resistant]

C[N+](C)(C)CCOC(=O)CCC(=O)OCC[N+](C)(C)C
inactive: locus YAL040C, strain CLN3, active compounds read low 0.988 | locus YCL061C, strain MRC1 (second series), active compounds read low 1.01 | locus YDR150W, strain NUM1, active compounds read low 1.02 | locus YDR363W, strain ESC2, active compounds read low 1.01 | locus YER002W, strain NOP16, active compounds read low 1.01 | locus YGR229C, strain SMI1, active compounds read low 1.04 | [1] 0.992 | locus YMR263W, strain SAP30, active compounds read low 1 | [2] 1.03 | locus YNL153C, strain GIM3, active compounds read low 1.03 | locus YNL175C, strain NOP13, active compounds read low 1.01 | locus YNL197C, strain WHI3, active compounds read low 1.02 | locus YNL224C, strain SQS1, active compounds read low 1.01 | [3] 0.992 | locus YOR083W, strain WHI5 (second series), active compounds read low 1.02 | [4] 0.987
